Assay results as given in PubChem BioAssay (Tox21).
Inconclusive results are not listed. Activity calls are given as the source filed them. The call rests on the fitted dose curve; in most records, active means well fitted cell-killing curve with a large enough effect in the repeat runs; inconclusive means weak or mixed curves, or effect the other way; inactive means flat fitted curve, though single readings scatter.
On the % scale 0 is the no-effect control and ±100 the full control effect; potency means the concentration at half of the fitted maximal effect.

Test: qHTS RealTime-Glo MT Cell Viability Assay in HepG2 cells - 40 hour (AID 1224870); further: nearly all actives have a fitted effect of over 50% in size
Settings: RealTime-Glo luminescence; series mostly up to 76.8 µM; activity change, negative = cytotoxic: at the top concentration
Text: National Center for Advancing Translational Sciences [NCATS]
NIH Chemical Genomics Center [NCGC]
U.S. Environmental Protection Agency [EPA]
National Institutes of Environmental Health Sciences [NIEHS]
National Toxicology Program [NTP]
U.S. Food and Drug Administration [FDA]
Measure of cell viability is critical in the cell-base assay. Analysis of cell viability is necessary for the characterization of cell responses to cytotoxic drugs and environmental stress. A RealTime-Glo MT Cell Viability Assay to monitor cell viability in real time of continues cell culture during 40 hours of compound treatment was used to screen Tox21 10K library compounds in HepG2 cells. The RealTime-Glo MT Cell Viability Assay is a nonlytic, homogeneous, bioluminescent method to measure cell viability in real time using a simple, plate-based method. The assay involves adding NanoLuc luciferase and a cell-permeant prosubstrate to cells in culture. Viable cells reduce the proprietary prosubstrate to generate a substrate for NanoLuc luciferase. This substrate diffuses from cells into the surrounding culture medium, where it is rapidly used by the NanoLuc Enzyme to produce a luminescent signal. The signal correlates with the number of viable cells, making the assay well suited for cytotoxicity studies.
Tox21 Assay Protocol Summary:
The mixture of HepG2 cell suspension and reagents were dispensed at 600cells/6 ul/well in 1536-well tissue culture treated black solid bottom plates using a Multidrop dispenser. After the assay plates were incubated at a 37 C/5% CO2 incubator for 5 hours, 23 nL of compounds dissolved in DMSO, positive and negative controls was transferred to the assay plate by a pintool work station. The plates were incubated at 37 C for 40 hours. The luminescence intensity were measured at 0h, 8h, 16h, 24h, 32h and 40h time points using ViewLux plate reader during compound treatment.
For CCC(C)(C#N)N=NC(C)(C#N)CC (stereo not given), the “activity change, negative = cytotoxic” value was 1.48% (inactive). With COc1ccc(CN2CCNCC2)c(OC)c1OC the “activity change, negative = cytotoxic” value was 0.409% [at 35.3 µM] (inactive). For COc1ccccc1OC, the “activity change, negative = cytotoxic” value was 0.73% (inactive). In the case of Cl/C=C/CCl, the “activity change, negative = cytotoxic” value is reported as 0.0104% (inactive). For CCOP(=S)(OCC)Oc1ccc(Cl)cc1Cl, the “activity change, negative = cytotoxic” value was -3.2% (inactive). For Cc1ccc2cc(C)ccc2c1, the “activity change, negative = cytotoxic” value was -0.224% (inactive). With Nc1c(Cl)c(F)nc(OCC(=O)O)c1Cl the “activity change, negative = cytotoxic” value was 2.83% (inactive). With O=C/C=C/c1ccco1 the “activity change, negative = cytotoxic” value was 9.19% (inactive). With C=CCC1(C(C)CC)C(=O)NC(=O)NC1=O (stereo not given) the “activity change, negative = cytotoxic” value was 2.23% [at 35.3 µM] (inactive). In the case of CCCCCCCCBr, the “activity change, negative = cytotoxic” value is reported as 0.757% (inactive). For O=c1[nH]c2ccccc2o1, the “activity change, negative = cytotoxic” value was -5.63% (inactive). In the case of N[C@@H](Cc1ccc(Oc2cc(I)c(O)c(I)c2)c(I)c1)C(=O)O, the “activity change, negative = cytotoxic” value is reported as 3.31% [at 35.3 µM] (inactive). For O=C(CCl)NCO, the “activity change, negative = cytotoxic” value was -0.467% (inactive). With CCCN1CCC[C@@H]2Cc3[nH]ncc3C[C@H]21 the “activity change, negative = cytotoxic” value was 3.06% [at 35.3 µM] (inactive). For CCNP(=S)(OC)O/C(C)=C/C(=O)OC(C)C (stereo not given), the “activity change, negative = cytotoxic” value was -0.0069% (inactive). With CCOP(=S)(OCC)SCCl the “activity change, negative = cytotoxic” value was 1.28% (inactive). In the case of C=C(Cl)CCl, the “activity change, negative = cytotoxic” value is reported as -4.94% (inactive). For C=C(C)[C@H]1CN[C@H](C(=O)O)[C@H]1CC(=O)O, the “activity change, negative = cytotoxic” value was 2.4% [at 35.3 µM] (inactive). In the case of CC[C@H](N)c1ccccc1, the “activity change, negative = cytotoxic” value is reported as 16.6% (inactive). In the case of C=CC=O, the “activity change, negative = cytotoxic” value is reported as 0.825% (inactive). In the case of CC(C)(C)NC[C@H](O)c1ccc(O)cc1Cl, the “activity change, negative = cytotoxic” value is reported as 3.74% [at 35.3 µM] (inactive). With CNC(=O)Oc1ccccc1C(C)C the “activity change, negative = cytotoxic” value was 0.66% (inactive). With ClCCCCl the “activity change, negative = cytotoxic” value was 0.481% (inactive). With O=C(Cl)C(Cl)(Cl)Cl the “activity change, negative = cytotoxic” value was -2.69% (inactive). For CN(C)C1CCCCC1, the “activity change, negative = cytotoxic” value was -0.259% (inactive). For COP(=O)(O)OC, the “activity change, negative = cytotoxic” value was -1.48% (inactive). For CC(Cc1ccccc1)NCCCCl (stereo not given), the “activity change, negative = cytotoxic” value was 2.69% [at 35.3 µM] (inactive). With NCCOS(=O)(=O)O the “activity change, negative = cytotoxic” value was 2.7% (inactive). In the case of CCC1(CC)C(=O)C=CNC1=O, the “activity change, negative = cytotoxic” value is reported as 2.9% [at 35.3 µM] (inactive). With CCC(CC)(CNC(=O)CCCO)c1cccc(OC)c1 the “activity change, negative = cytotoxic” value was -1.46% [at 35.3 µM] (inactive). With CCOC(=O)C(Cl)Cc1cc(-n2nc(C)n(C(F)F)c2=O)c(F)cc1Cl (stereo not given) the “activity change, negative = cytotoxic” value was 0.605% (inactive). For O=C(Cl)C(Cl)Cl, the “activity change, negative = cytotoxic” value was -1.68% (inactive). For OP(O)c1ccccc1, the “activity change, negative = cytotoxic” value was -3.98% (inactive). In the case of CCOC(=O)N(C)N=O, the “activity change, negative = cytotoxic” value is reported as -1.19% (inactive). In the case of CC#Cc1cc(C)nc(Nc2ccccc2)n1, the “activity change, negative = cytotoxic” value is reported as -7.85% (inactive). In the case of CCNc1nc(Cl)nc(NC(C)(C)C)n1, the “activity change, negative = cytotoxic” value is reported as 0.783% (inactive). In the case of CC(C)[N+](C)(CCC(C(N)=O)(c1ccccc1)c1ccccc1)C(C)C, the Potency is reported as 19 µM (active). For O=[N+]([O-])CCO, the “activity change, negative = cytotoxic” value was 0.381% (inactive). With CCc1cc(OC)c(C[C@H](C)N)cc1OC the “activity change, negative = cytotoxic” value was -6.19% (inactive). For CCC1(c2cccc(O)c2)CCCCN(C)C1 (stereo not given), the “activity change, negative = cytotoxic” value was -8.53% [at 35.3 µM] (inactive).
